Data: ChEMBL document CHEMBL1157539, “Thousands of chemical starting points for antimalarial lead identification” (Nature, 2010)

tested on: Plasmodium falciparum; experiment: GSK_TCMDC: Inhibition of Plasmodium falciparum 3D7 in whole red blood cells, using parasite LDH activity as an index of growth. Test compounds present at 2uM; format: functional

Compound	Inhibition [%]
COc1ccccc1NS(=O)(=O)c1cc(C(=O)Nc2ccc(N3CCOCC3)c(S(=O)(=O)Nc3ccccc3Cl)c2)ccc1Cl	97
NC1CCN(c2cnn(Cc3cccc(NC(=O)Nc4ccc(-c5ccccc5)cc4)c3)c(=O)c2Cl)CC1.O=C(O)C(F)(F)F	89
O=c1sn(-c2csc3ccccc23)c2ccccc12	94
Cl.Cn1c(=O)n(C)c2cc(CNCCNc3ccnc4cc(Cl)ccc34)ccc21	100
CC(C)(C)CC(C)(C)c1ccc(O)c(C(=O)Nc2ccc([N+](=O)[O-])cc2)c1	97
Cc1ccc2nc(C)cc(Nc3ccccc3O)c2c1.Cl	96
O=C(NC1CCN(Cc2ccccc2O)C1)c1ccc(Cl)c(Cl)c1.O=C(O)C(F)(F)F (stereo not given)	92
CN1CCN(C(=O)CN2CCC3(CCC2=O)NC(=O)c2ccccc2O3)CC1 (stereo not given)	99
O.O=C1C([N+](=O)[O-])=C(O)c2c(F)cccc21	95
COC1(C)Oc2ccc3cccc([N+](=O)[O-])c3c2C1=O (stereo not given)	98
O=C(c1ccc(-c2ccc(-c3nc4cc(C(F)(F)F)ccc4[nH]3)s2)cc1)N1CCN(CCc2ccccc2)CC1	98
O=C(Nc1ccc(Cl)c(-c2nc3ccccc3[nH]2)c1)c1ccc(-c2ccc(Cl)cc2)o1	89
COc1cc2nc(N3CCC(CNC(=O)c4ccc(-c5ccc(C(=O)N(C)C)cc5O)cc4)CC3)nc(N)c2cc1OC	100
O=C(NCCCN1CCC(N2CCCCC2)CC1)c1ccc2nc(N3CCCCC3)sc2c1	89
COc1cc(-c2nc(-c3ccc([N+](=O)[O-])cc3)c(-c3ccccc3)[nH]2)cc(OC)c1O	98
Oc1cc(Nc2ccnc3cc(-c4cccc(CN5CCCCC5)c4)ccc23)c(F)cc1Cl	100
CCCCCN1CCN(Cc2cccc(NC(=O)c3ccc(Cl)c(Cl)c3)c2)CC1.O=C(O)C(F)(F)F	90
CN(C)CCN(C)Cc1ccc(-c2ccc(NC(=O)c3cccc(Cl)c3)cc2)cc1.O=C(O)C(F)(F)F	94
COc1cc(F)c2ncc(C#N)c(CCN3CCC(NCc4ccc5c(c4)OCCO5)CC3)c2c1.Cl	97
COc1cccc(C(C)(C)NC[C@@H](O)[C@H](Cc2ccccc2)NC(=O)c2cc(C3CCCC3)cc(N3CCCCS3(=O)=O)c2F)c1.O=CO	99

Compound	Inhibition [%]
CN(C)c1ccc(N2C(N)=NC(N)=NC23CCCC3)cc1.Cl	97
CCCCOP(=O)(COc1ccc(CCN(CC(O)COc2cccc3[nH]c4ccccc4c23)CC(O)COc2cccc3[nH]c4ccccc4c23)cc1)C1CCCCC1 (stereo not given)	89
O=C(/C=C/c1ccc(Cl)c(Cl)c1)N1CCC(CCN2CCC(c3c[nH]c4ccncc34)CC2)CC1	100
Cc1cc(-c2cccc(CNC3CCN(C)CC3)c2)ccc1S(=O)(=O)NCCc1ccccn1.O=C(O)C(F)(F)F	97
COC(=O)c1cc2cccc(NC[C@@H](C)NC[C@H](O)c3cccc(Cl)c3)c2[nH]1	98
C[C@H](Cc1ccc(C[C@@H](C)NC[C@H](O)c2cccc(Cl)c2)cc1)NC[C@H](O)COc1ccccc1.Cl	96
CCOc1ccc(C(=O)N2CCOC(CCN3CCC4(CCc5ccccc54)CC3)(c3ccc(Cl)c(Cl)c3)C2)cc1 (stereo not given)	81
COc1ccc(C=NN=c2c3ccccc3[nH]c3ccccc23)c2ccccc12	82
COc1ccccc1C1CC(c2ccccc2)=NN1C(=O)c1ccco1 (stereo not given)	97
Cc1ccc(NC(=O)c2ccc3ncccc3c2)cc1OC1CCN(Cc2ccco2)C1.O=C(O)C(F)(F)F (stereo not given)	86
NC1CCN(Cc2ccc(-c3cccc(-c4nc5cc(F)ccc5[nH]4)c3)cc2)C1.O=C(O)C(F)(F)F (stereo not given)	100
O=C(Nc1cccc(F)c1)N[C@H]1CCN(CCCCCNC(=O)C2CC2c2ccc(Cl)c(Cl)c2)C1 (stereo not given in full)	90
O=C(NC1CCCc2ccccc21)C1CCCN(C(=O)c2ccc(O)c(-c3ccc(Cl)c(Cl)c3)c2)C1 (stereo not given)	88
C(=C(c1cccs1)c1cccs1)c1ccc(CNC2CCN(Cc3ccccc3)CC2)cc1.Cl	98
CCCc1cc(Cc2cnc(N)nc2N)cc(CC)c1O.Cl	87
O=C(NCc1ccc(C(=O)NC2CCCCC2)cc1)c1ccc(O)c(-c2ccc(Cl)c(Cl)c2)c1	93
Cc1cc2nc(-c3ccc(C(=O)NC4CCN(Cc5ccccc5)CC4)cc3)[nH]c2cc1C	93
COc1ccc(-n2ccnc2SCC(=O)Nc2cccc(C(F)(F)F)c2)c(OC)c1	98
Cc1nc(C)c(-c2ccc(C(F)(F)F)cc2)c(O)c1Br	98
CC[C@H](C)CNC(=O)c1ccnc(-c2cccc(CN(C)C3CCN(C)CC3)c2)c1.O=C(O)C(F)(F)F	100
